Only a sample is shown.
aSyn 5UTR act – Activators working through SNCA 5'UTR binding (MLPCN); activity score, % (tested at 7.5 µM), hits read low; alpha-synuclein 5'UTR reporter, activators screen; 300,000 compounds, 7.1% hits; in the data active means activity score below about -60%
* = called active by the depositor.

What do the screens show for `CC1CCC/C(=C\Nc2ccc(C(=O)O)cc2)C1=O` (stereo unspecified)?
aSyn 5UTR act: -121*

Results for COc1ccc(-c2cn(Cc3ccc(C(=O)c4ccccc4)cc3)nn2)cc1 ?
aSyn 5UTR act: -161*

Results for Cc1ccc(O)c(NC(=O)c2ccco2)c1 ?
aSyn 5UTR act: -66*

How did COCCn1c(C)cc(C(=O)COC(=O)c2ccc(Br)o2)c1C do in these assays?
aSyn 5UTR act: -100*

Results for CNC(=S)Nc1ccc(Nc2ccccc2)cc1 ?
aSyn 5UTR act: -95*

How did Nc1c(-c2ccccc2)cnn1-c1cccc(Cl)c1 do in these assays?
aSyn 5UTR act: -144*

What do the screens show for `CCOC(=O)C1(Cc2cccc(OC)c2)CCCN(C(=O)c2cc(C)oc2C)C1` (stereo unspecified)?
aSyn 5UTR act: -71*

Results for Cc1ccc(C(=O)C2Oc3ccccc3C3CC(c4ccc(C)cc4)=NN23)cc1 (stereo unspecified) ?
aSyn 5UTR act: -82*

Results for Cc1ccc(-c2csc(N3C(=N)SCC3=O)n2)cc1 ?
aSyn 5UTR act: -162*

How did O=[N+]([O-])c1ccc(N/N=C/c2cccs2)nc1 do in these assays?
aSyn 5UTR act: -187*

How did CN(C)C=Nc1ccc2nc3c(cc2c1)[nH]c1ccccc13 do in these assays?
aSyn 5UTR act: -233*

What do the screens show for `COCc1nnc(NC(=O)c2cccc(NC(=O)C(C)C)c2)s1`?
aSyn 5UTR act: -73*

Results for O=C(COc1ccc(Br)cc1)Nc1ccc(-c2nnc(-c3ccco3)o2)cc1 ?
aSyn 5UTR act: -80*

Results for Fc1ccccc1-c1nc(-c2ccncc2)no1 ?
aSyn 5UTR act: -116*

What do the screens show for `COc1ccccc1N1CCN(Cc2cc(Br)c(O)c3ncccc23)CC1`?
aSyn 5UTR act: 77

What do the screens show for `Cc1nc(N/N=C\c2ccc3c(c2)OCO3)sc1C`?
aSyn 5UTR act: -128*

How did Cn1ccc(C(=O)Oc2ccc(C(=O)Nc3ccc(F)cc3F)cc2)n1 do in these assays?
aSyn 5UTR act: -122*

What do the screens show for `CCOc1ccc(C(=O)Nc2cc(C)ccn2)cc1`?
aSyn 5UTR act: 65

How did O=C(Nc1nccs1)c1cc([N+](=O)[O-])ccc1Cl do in these assays?
aSyn 5UTR act: -68*

What do the screens show for `COc1ccc(OCC(=O)Nc2cccc(-c3nc4ccccc4[nH]3)c2)cc1`?
aSyn 5UTR act: -159*

Results for S=C(NCc1ccccn1)Nc1cccc(Cl)c1 ?
aSyn 5UTR act: -73*

What do the screens show for `Nc1c(C(=O)NC2CCCC2)sc2nc(-c3cccs3)ccc12`?
aSyn 5UTR act: -74*

What do the screens show for `O=C(N/N=C/c1ccccc1F)c1cccc2ccccc12`?
aSyn 5UTR act: -87*

What do the screens show for `O=C(COc1ccc(/C=N/NC(=O)c2ccncc2)cc1)Nc1ccccc1`?
aSyn 5UTR act: -72*

What do the screens show for `N#Cc1cn(-c2ccccc2)nc1-c1cc2ccccc2oc1=O`?
aSyn 5UTR act: -63*

What do the screens show for `CCCS(=O)(=O)c1nc(S(=O)(=O)c2ccc(Cl)cc2)c(N2CCC(O)CC2)s1`?
aSyn 5UTR act: -95*

How did CCOc1ccc2nc(N3CCCC(C(=O)NC4CCCC4)C3)sc2c1 (stereo unspecified) do in these assays?
aSyn 5UTR act: -70*

How did S=C(Nc1ccc2c(c1)OCO2)Nc1ccc2c(c1)OCO2 do in these assays?
aSyn 5UTR act: -107*

What do the screens show for `O=C(/C=C/c1cccs1)Nc1ccncc1`?
aSyn 5UTR act: -126*

What do the screens show for `O=[N+]([O-])c1ccc(O)c(/C=N/Nc2ncnc3c2cnn3-c2ccccc2)c1`?
aSyn 5UTR act: 66

What do the screens show for `c1ccc2nc(-c3ccc(-n4ccnc4)cc3)ccc2c1`?
aSyn 5UTR act: -224*

What do the screens show for `Cc1ccc(CNC(=O)Nc2cccs2)cc1`?
aSyn 5UTR act: -115*

What do the screens show for `COCc1c(C(C)C)nc(C(C)C)c(/C=C/[C@@H](O)C[C@@H](O)CC(=O)O)c1-c1ccc(F)cc1`?
aSyn 5UTR act: 115

How did CCC(=O)Nc1cccc(-c2nc3ccc(C)cc3o2)c1 do in these assays?
aSyn 5UTR act: -75*

What do the screens show for `Cc1ccc(CNc2nc(C)cs2)cc1`?
aSyn 5UTR act: -112*

How did O=C(Nc1ccc(NC(=O)C2CC2)cc1)c1ccco1 do in these assays?
aSyn 5UTR act: -92*

What do the screens show for `COc1cccc(-c2nnc(SCc3ccc(C#N)cc3)n2Cc2ccco2)c1`?
aSyn 5UTR act: 43

Results for C=CCn1c(O)c(N=NC(=S)Nc2ccc(OC)c(Cl)c2)c2ccccc21 ?
aSyn 5UTR act: 61

What do the screens show for `Cc1ccc(-c2cc(-c3ccc(C)cc3O)[nH]n2)cc1`?
aSyn 5UTR act: -160*

Results for CCn1cc(/C=C/C(=O)Nc2ccc(C)cc2Br)cn1 ?
aSyn 5UTR act: -82*

How did COc1cccc(CN2C(=O)C3(C(C#N)=C(N)OC4=C3C(=O)CCC4)c3ccccc32)c1 (stereo unspecified) do in these assays?
aSyn 5UTR act: 63

How did Cc1cc(C)c2nc(C)cc(N/N=C/c3ccc(O)cc3)c2c1 do in these assays?
aSyn 5UTR act: 112

What do the screens show for `Cc1ccsc1/C=N/NC(=O)c1sccc1C`?
aSyn 5UTR act: -167*

How did CC(C)=CC(=O)Nc1nnc(-c2cccnc2)s1 do in these assays?
aSyn 5UTR act: -67*

What do the screens show for `O=C(Nc1ccc2c(c1)OCO2)Nc1cnccn1`?
aSyn 5UTR act: -98*

How did CCCCOc1ccc(-c2ncc(N)cn2)cc1 do in these assays?
aSyn 5UTR act: -95*

Results for Cc1c(/N=C(\[O-])Nc2ccc(Br)cc2)sn[n+]1C ?
aSyn 5UTR act: 89

Results for O=C1/C(=C/c2ccccc2)CCC1C1CCCC1 (stereo unspecified) ?
aSyn 5UTR act: -73*

What do the screens show for `CC(=O)Nc1cccc(C(=O)/C=C/c2cccs2)c1`?
aSyn 5UTR act: -117*

What do the screens show for `Cc1cccc(OCC(=O)Nc2sc3c(c2C#N)CCC3)c1`?
aSyn 5UTR act: -100*

What do the screens show for `O=C(CCl)Nc1cccc(S(=O)(=O)N2CCCCCC2)c1`?
aSyn 5UTR act: -92*

How did COC(=O)N(C)c1nc2ccccc2s1 do in these assays?
aSyn 5UTR act: -77*

What do the screens show for `CCOC(=O)C(NC(=O)CCl)(Nc1sc(C)c(CC)c1C#N)C(F)(F)F` (stereo unspecified)?
aSyn 5UTR act: -75*

Results for CCOC(=O)C(=Cc1ccc(OCc2ccc([N+](=O)[O-])cc2)c(OC)c1)C(=O)OCC ?
aSyn 5UTR act: -267*

What do the screens show for `O=C(Nc1ccccc1)O[C@@H]1C[C@H]2CCC(=O)N3CC[C@@H](C1)[C@@H]23`?
aSyn 5UTR act: -136*

What do the screens show for `COc1ccc(-c2cc(C(=O)Nc3cccc(C(C)=O)c3)no2)cc1`?
aSyn 5UTR act: -76*

Results for N#Cc1ccccc1OCc1nnc(-c2ccccc2Br)o1 ?
aSyn 5UTR act: -178*

How did CCCCn1cnc2c([nH]c3cc(OC)ccc32)c1=O do in these assays?
aSyn 5UTR act: -129*

How did CCCCN=C1NN=C(c2cccc([N+](=O)[O-])c2)CS1 do in these assays?
aSyn 5UTR act: -68*

Results for COc1cc2ccccc2cc1C(=O)Nc1cc(C)ccn1 ?
aSyn 5UTR act: -94*

Results for C#C[C@]1(O)CC[C@H]2[C@@H]3CCc4cc(OC)ccc4[C@H]3CC[C@@]21C ?
aSyn 5UTR act: -70*

How did CC(=O)c1cccc(NC(=O)CSc2ccc(-c3ccc4c(c3)OCO4)nn2)c1 do in these assays?
aSyn 5UTR act: -87*

Results for Nn1c(SCC(=O)NC(=O)Nc2ccc3c(c2)OCCO3)nnc1C1CC1 ?
aSyn 5UTR act: -96*

What do the screens show for `CC(=O)Nc1ccc2nc(-c3cccn3C)[nH]c2c1`?
aSyn 5UTR act: -88*

What do the screens show for `Cc1cc(C)n(-c2ccc(C(=O)Nc3sccc3C(N)=O)cc2)n1`?
aSyn 5UTR act: -139*

Results for CCCCN1C=CC(=C2C(=O)c3ccccc3C2=O)C=C1 ?
aSyn 5UTR act: 98

Screening data deposited in PubChem BioAssay by Broad Institute.
